In the supplement of paper PMC3334620:
Whole data set: some 33,000 sequences, median “E-score (-0.5 to 0.5)” near -8e-05, cut for the highest 2% near 0.23. Many of the other results were omitted from the sample, so the highest values are more common in it than they were.

The sequences below were run against T1, Nrg2 (UniProt P38082) (assay: PBM E-score (8-mer binding enrichment) (E-score (-0.5 to 0.5)); higher = stronger / more preferred TF binding). Details: protein concentration: 100 nM; construct: GST-full length.
T1 sequence: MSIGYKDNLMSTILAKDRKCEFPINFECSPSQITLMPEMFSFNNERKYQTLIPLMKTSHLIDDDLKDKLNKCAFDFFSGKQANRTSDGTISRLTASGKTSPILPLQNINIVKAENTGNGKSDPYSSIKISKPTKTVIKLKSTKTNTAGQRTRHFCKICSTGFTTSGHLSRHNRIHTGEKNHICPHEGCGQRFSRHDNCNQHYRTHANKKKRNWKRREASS
Procedure: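 Universal 'all 10-mer' protein binding microarrays (Agilent AMADID 015681) probed with GST-tagged S. cerevisiae TFs (full-length or DBD) made by in vitro transcription/translation (PURExpress), about 100-200 nM. Bound TF was detected with fluorescent anti-GST. Each ungapped 8-mer (which stands for itself and its reverse complement) is scored by the PBM enrichment score (E-score), a modified Wilcoxon-Mann-Whitney statistic from -0.5 to +0.5, computed with the Universal PBM Analysis Suite. Scale: above 0.35 generally sequence-specific binding.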

Sequence | PBM E-score
CACTTCGA | 0.0548
CGGGCCAG | -0.0425
AGGGTCCG | 0.374
AGACCCTG | 0.431
ACCTATAT | 0.236
ACAGCGCA | 0.00939
AGGGCTGA | -0.201
CGGGTCGA | -0.181
CCGCGAAA | 0.0786
ATCTATGC | 0.117
GACTGAAA | 0.0848
GGGTCTCA | 0.0513
ATGTGAGG | -0.0251
GTTCGAAC | 0.233
GTCGGAAA | 0.234
ATGCTCCA | 0.0544
GCTCGAGA | -0.131
AATTGAGT | 0.245
AAATCGAG | 0.0129
CACGTCCA | -0.177
GACTCACA | 0.0103
ATGCGCAC | 0.142
CTATGACA | -0.012
CCAGACAG | -0.00394
CAACCGCC | 0.0219

Sequence | PBM E-score
GGACCCGA | 0.0929
ACCCGCCG | 0.201
TAGAGCTA | -0.161
CACAGGGA | 0.139
CATATTAA | 0.129
CACGCAGC | -0.0258
CTTTAGTA | -0.00347
CCCTCGAG | 0.143
CACCTGTC | 0.0208
AGGCTTGC | -0.173
AATTGAGG | 0.0708
CTCTCTTA | -0.0805
CACCATGA | -0.00138
ATCGTGCG | 0.272
CAGCAATC | 0.0368
TAATTCCA | 0.0521
ACAACATA | 0.268
GGGACCTA | 0.245
ATCGAGCG | 0.229
CTATGATA | 0.0584
AGAACCTC | -0.232
GGGGACCA | 0.0565
AAATAATC | 0.0163
GGAGAGGA | -0.215
TCAACTAA | 0.0939

Sequence | PBM E-score
ACGGTCCG | -0.231
AAATCCAC | 0.082
GCCGGACA | 0.0968
CGCTGGCA | 0.0236
AATGCACC | 0.0152
CGAAAACA | 0.0723
ATTGGCCA | 0.171
ACATAGAA | 0.157
GAATGAGA | 0.114
TGCAACAA | 0.00649
TCCCTGAA | 0.25
CTTCGCGC | 0.232
CGGGATGC | -0.163
ACAACGGA | 0.242
GAGTACTC | 0.23
CGGCCGCA | 0.0157
GTAGTCTA | -0.118
CTGCTTGA | -0.0823
GCCTGTAA | -0.225
GATATGGA | 0.259
ATATAGTA | 0.155
ACGAATGA | 0.156
ACTTACCA | 0.00217
ATAAGAAT | 0.135
AAACCGCC | 0.041

Sequence | PBM E-score
CAGGGCCC | 0.42
GATAAATC | 0.023
TGTGAACA | -0.0105
AAATTATG | 0.106
AAACCGCG | 0.266
AAGAAGGC | -0.197
ACCCGCGA | 0.174
GGATCGCC | 0.0218
CAATGATA | 0.128
AAATTGTC | 0.24
CGGGGGTC | -0.342
AAATAGAG | -0.0562
AAGACCCG | 0.0509
AGGGTCCC | 0.397
CCCGGAGA | -0.138
GCCGACAC | -0.0613
AAGATTCA | 0.0877
CTGACTGA | -0.0542
AGCCGAAG | -0.104
ACGACCCG | 0.168
AGTCGACA | 0.194
GAGAGAAC | -0.0345
AACCCTAT | 0.195
AAAATTCA | 0.199
CGAGCCCC | -0.154

Sequence | PBM E-score
AACCTCGA | 0.0566
TCTCTCAA | 0.14
AAGACCGA | -0.018
CTTAACGA | 0.123
AGGGTCTC | 0.308
ATGAGAGC | 0.00785
CTATGGCA | -0.0101
GCTGAGCA | 0.0693
TTAAATAA | 0.186
ATAATCCC | 0.24
ATCTGCGA | 0.0624
CGAATCAG | 0.122
CGCCCCCA | -0.194
CGCGACAA | 0.308
AACGAGGC | -0.139
AAAGTAGT | 0.0374
GTAATCGA | 0.154
CGAACTGC | -0.0594
ACATAATC | 0.193
ATTGCGCA | 0.143
ACTTGAAA | -0.108
CAGGGTAA | 0.215
ACTGCTCC | 0.0162
CCGGAGCC | -0.189
AGTATGAA | 0.254

Sequence | PBM E-score
ACTCCAGC | -0.0193
CAGCAACA | 0.159
AAAAATAT | 0.101
AACGCGCA | 0.0385
TACAAGCA | 0.121
GCATAGTA | 0.23
AGTTAAGA | 0.0745
AAGCCACC | -0.198
ACCTGCAG | -0.0488
AATATTAT | 0.219
CAGCAACG | 0.251
CTAGTCGA | -0.0659
CCGGGAAC | -0.00517
ATAAGAAC | 0.36
AGTAGTTG | 0.253
ACCCTTGG | 0.198
ACCAGAAC | 0.238
GTAAATAC | -0.0746
CATCAATC | -0.0356
AGAGGACG | -0.0944
TCAGGGAA | 0.0408
CCCTGACA | 0.288
CTAGTTGA | 0.128
ATCTCTCA | 0.236
CCCGACAA | 0.261

Sequence | PBM E-score
GAACCCAA | 0.0482
CTTACCAA | 0.069
AACCCCAA | 0.147
ATACCGAC | -0.243
GCTCCAAA | -0.202
CACCCGGG | -0.0923
CCCCCTGA | -0.00244
AGCAGGGG | -0.182
CCATTTAA | -0.00324
GATCAACA | -0.0582
ATTGTTTC | 0.256
AACCCTTC | 0.168
GTAGTGGA | 0.152
TGGTGAAA | -0.0676
CATTGCAG | 0.0963
TAGAGATA | 0.0396
ATTCGGGA | 0.0112
CATGTTGA | 0.258
AAATATTA | 0.247
TCGTGAGA | -0.0385
CAAGAGAG | -0.0197
GCCCCCAA | -0.331
TGGCATAA | 0.144
CGTAATAG | -0.00104
AGGCATCC | -0.161
